Screening results: PubChem, ICCB-Longwood Screening Facility, Harvard Medical School
Hits are enriched below; roughly 0.68% of the tested compounds scored in any of these assays.
Sa ugtP lethal: kills S. aureus RN4220 lacking UgtP; S. aureus RN4220 ugtP deletion, OD600 growth, 16 h; growth inhibition, % (no concentration beside the values); 0.54% of 330,000 active; in the data active = growth inhibition above about 68%;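 also: plate controls were untreated wells for no effect and antibiotic for full effect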
Mtb hypoxia inh: inhibitors of hypoxia-regulated fluorescent reporter in Mycobacterium tuberculosis; M. tuberculosis hypoxia-regulated fluorescent reporter, fluorescence; fluorescence inhibition, % (no concentration beside the values); 0.1% of 300,000 active; in the data active = fluorescence inhibition mostly above about 23%, no sharp cut-off; inactive = mostly below about 17%
RN4220 kill: S. aureus RN4220 growth inhibition; OD600, 16 h; inhibition, % (concentration not given with the values); 0.33% of 330,000 active; AID 1259311; in the data active = inhibition above about 85%;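 also: plate controls were untreated cells for no effect and reference antibiotic for full effect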
Active calls of the source: *; / = not tested or not shown.

SMILES | Sa ugtP lethal | Mtb hypoxia inh | RN4220 kill
O=C1NC(=S)SC1=Cc1ccccc1Br | 100.1* | 20.9 | 100.0*
COC(=O)[C@]1(CC(C)C)NC(c2ccc(-c3ccc(Cl)c(Cl)c3)cc2)C2C(=O)N(C)C(=O)C21 (stereo not given in full) | -1.9 | 11.2 | -10.5
C#Cc1ccc(C2C=C(C(=O)NCc3ccccc3)OC(OCCCCO)C2)cc1 (stereo not given) | -10.9 | 5.6 | -5.2
S=C(NNc1ccnc2cc(Cl)ccc12)Nc1ccc(Cl)cc1Cl | 6.5 | 13.0 | 90.0*
C=CC[n+]1c(/C=C2\C=Cc3cc(C)ccc3N2CC)ccc2ccccc21 | 100.0* | / | 100.1*
Cc1noc(C)c1NC(=O)Nc1ccc2c(c1)C(=O)N(C(C)CO)CC(C)C(CN(C)C(=O)Nc1c(C)noc1C)O2 (stereo not given) | 3.8 | 9.9 | 2.0
NC(=O)CC(NC(=O)OCc1ccccc1)C(=O)O (stereo not given) | -10.1 | / | -0.3
CCN1/C(=C\C(=S)Nc2ccccc2)Sc2ccccc21 | -0.3 | 7.2 | -4.4
CC(C)CC(=O)NC(=S)Nc1ccc(S(=O)(=O)Nc2nccs2)cc1 | 91.6* | 10.1 | 1.8
Cc1cc(O)c(C(C)C)cc1N=Nc1ccccc1C(=O)O | 2.6 | 50.8* | 3.5
CN(C)c1cccc(C(=O)NN=Cc2ccoc2)c1 | -1.8 | -12.3 | 5.6
Cc1cc(NN=Cc2ccc([N+](=O)[O-])o2)nc2ccccc12 | 18.5 | 3.9 | 26.6
CN(CCC#N)C(=O)COC(=O)c1c2c(nc3ccccc13)C(=Cc1ccco1)CC2 | -16.5 | 1.3 | 2.3
CCn1cc(C(=O)O)c(=O)c2cnc(N3CCN(C(=S)NC(=O)c4ccccc4)CC3)nc21 | 17.5 | 6.1 | 20.5
C#CC[N+](C)(C)CCCCCCCC | 14.6 | 3.5 | 6.6
CN1CC2C(c3ccc(Cl)nc3)C3(c4ccc(C#N)cc4)CC2(C3)C1c1ccccc1 (stereo not given) | 5.7 | 8.1 | 7.6
C#CC[N+](C)(C)CC#Cc1ccc(Cl)cc1 | 0.5 | 1.9 | 2.1
COc1ccc2nc(N3CCC(C)CC3)c(C#N)cc2c1 | 88.8* | 12.3 | 3.9
CC1(C(=O)NN=Cc2ccc([N+](=O)[O-])o2)CC1(Br)Br (stereo not given) | 89.1* | 0.8 | 81.5
C#CCOCCOCCOCCNc1nc(N2CCN(C(=O)C(CCC(=O)O)n3cc(C(N)CC(C)C)nn3)CC2)nc(N2CCN(C(=O)C(CCC(=O)O)n3cc(C(N)C(C)CC)nn3)CC2)n1 (stereo not given) | 0.7 | 0.9 | 6.4
Cc1ccc(CSC(Nc2ccc(F)cc2)=C(C#N)C#N)cc1 | 97.5* | 0.4 | 97.5*
CCCCCCCCCCS(=O)(=O)NN=Cc1ccccc1OC | 96.5* | 6.8 | 4.1
Cc1cc(N=Nc2ccccc2C(=O)O)c(C)c(C)c1O | 2.6 | 45.3* | 1.9
Cn1cnc([N+](=O)[O-])c1S(=O)(=O)Oc1cccc2ccccc12 | 91.1* | / | 52.4
c1ccc2c3c([nH]c2c1)-c1[nH]ncc1CC3 | -20.1 | -6.1 | -3.3
SMILES | Sa ugtP lethal | Mtb hypoxia inh | RN4220 kill
COCc1cc(=O)n2[nH]cc(-c3ccccc3)c2n1 | 1.5 | 6.2 | 5.6
CCOc1ccc(/C=C2\SC(=S)N(C)C2=O)cc1OC | -4.8 | 4.3 | 3.1
CON=CNC(=O)Cc1cn(-c2ncc(C(F)(F)F)cc2Cl)c2ccccc12 | 69.3 | / | 9.5
CCOC(=O)NN=Cc1ccc([N+](=O)[O-])o1 | 19.0 | -15.8 | 20.8
COC(=O)C=Cc1ccc2c(c1)S(=O)(=O)N(c1cccc(OC)c1)C2CC(=O)OC (stereo not given) | 1.2 | 6.9 | 10.3
Cc1ccc2nc(-c3ccncc3)c(Nc3ccccc3)n2c1 | -4.2 | 2.4 | 2.5
CCCNC(=O)c1ccc(COc2ccc(Cl)cc2)o1 | 9.7 | -4.4 | 4.5
CCCCCCCN(C(=O)CCl)c1cccc(C)c1 | 87.4* | 22.1 | 25.4
CCCCN1CC(=O)N2C3c4cc(Br)ccc4OCC3C(C(=O)OCC)[C@]2(C)C1=O (stereo not given in full) | 22.7 | 21.2 | 15.6
Cc1ccc(-c2cc3ccccc3nc2N2CCOCC2)cc1 | 91.2* | -2.3 | -3.2
CC(C(=O)N1CCN(C(=O)OC(C)(C)C)CC1)n1cc(CCCN=C(NC(=O)OC(C)(C)C)NC(=O)OC(C)(C)C)nn1 (stereo not given) | 2.0 | 12.0 | 4.6
CC(=O)C1C(=O)C=C(c2cccs2)CC1c1ccccc1 (stereo not given) | 7.9 | 9.2 | 4.3
O=C(NN=Cc1ccc([N+](=O)[O-])o1)c1cc2c(ccc3ccccc32)o1 | 98.5* | -5.9 | 98.2*
CC[n+]1c(C)sc2c3ccsc3ccc21 | 4.9 | 4.6 | 5.1
CC(=CC(=O)OCCCCCCCCC(=O)O)CC1OCC(CC2OC2C(C)C(C)O)C(O)C1O (stereo not given) | 100.2* | 7.5 | 100.2*
CSCc1cc(N(C)c2ccccc2)nc(-c2ccccc2)n1 | 88.2* | -3.9 | -0.4
O=C(O)c1cccc(NS(=O)(=O)c2ccc3c(c2)C(=O)c2ccccc2C3=O)c1 | 2.0 | -15.6 | 7.6
COC(=O)C1=C(c2c(C)noc2C)CC2CCC1N2C(=O)N1CCCCC1 (stereo not given) | 4.3 | 17.4 | 9.3
CCOC(=O)C(=CC=C1Sc2cc(OCC)c(OCC)cc2N1CC)C(C)=O | -1.0 | -157.5 | -0.2
C#CCOCCOCCOCCNc1nc(N2CCN(C(=O)C(C(C)CC)n3cc(C(N)Cc4ccc(O)cc4)nn3)CC2)nc(N2CCN(C(=O)C(C(C)CC)n3cc(C(N)CC(C)C)nn3)CC2)n1 (stereo not given) | 0.2 | / | 0.2
c1ccc(-c2noc(-c3ccccc3-c3ccccc3)n2)cc1 | 94.9* | / | -8.8
CN(C)c1nc(-c2ccccc2)c2cnn(Cc3ccccc3)c2n1 | 89.3* | 3.9 | -6.9
N#Cc1ccc(NN=Cc2ccccc2)c([N+](=O)[O-])c1 | 3.5 | 8.9 | -1.4
Oc1cccc2ccc(/C=C/c3c(F)cccc3Cl)nc12 | 7.5 | 0.0 | -7.9
O=C(Nc1ccccc1Cl)C(Cl)=C(Cl)S(=O)c1ccccc1 (stereo not given) | 99.9* | / | 100.7*
SMILES | Sa ugtP lethal | Mtb hypoxia inh | RN4220 kill
Clc1ccc(CCC(Cn2ccnc2)Sc2c(Cl)cccc2Cl)cc1 (stereo not given) | 98.0* | / | 98.9*
CCCCCCn1c2c(c(=N)c3c1CCC3)CCC2 | 1.6 | 12.8 | 3.2
CCCN=C1NC(=Cc2ccco2)C(=O)N1c1ccccc1 | -0.1 | 4.7 | 1.7
Cc1ccc2nc(NN=Cc3ccc([N+](=O)[O-])o3)nc(-c3ccccc3)c2c1 | 100.1* | / | 99.3*
COc1ccccc1N1CCN(N=Cc2cc(OC)c(OC(C)=O)c(OC)c2)CC1 | 0.5 | 3.9 | 0.0
Cn1cc(C(=O)c2ccc(Cl)cc2Cl)cc1C(=O)NN=C(N)COc1ccc(Cl)cc1 | -1.9 | 9.2 | -5.9
